Laboratory results from PubChem BioAssay AID748 (Sanford-Burnham Center for Chemical Genomics, 2007).
About 100 (0.1%) of roughly 96,000 compounds were called active. Shown is part of a subset that was picked to be rich in actives. Entries with a potency or affinity are not part of this list. Values without a mark were called inactive.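 The calls were made as follows: active = displacement above 50% at 20 µM plus a fluorescence interference ratio under 1.5; inactive = the rest.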

Target: Bcl-2-like protein 10 (Homo sapiens) (UniProt Q9HD36)
Test: Bcl-B/TR3 peptide binding disruption – biochemical, fluorescence polarization, FITC-TR3 peptide, selectivity assay for Bfl-1 inhibitor project, primary screen (AID 748);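 also: plate controls were wells without compound for no effect and wells lacking Bcl-B protein for full effect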
Details: FP displacement of FITC-TR3 peptide from Bcl-B; at 20 µM; active compounds read high

SMILES | displacement
O=C(COC(=O)CCOc1ccccc1)Nc1ccc(Cl)cn1 | 16%
Cc1csc(NC(=O)CSc2nnc(Cn3c(=O)sc4ccccc43)n2-c2ccccc2)n1 | -8.5%
c1ccc(-c2cn3c(n2)CCc2ccc4cccnc4c2-3)cc1 | -7.4%
CCCn1c(CN2CCN(C(=O)c3ccco3)CC2)nc2c1c(=O)n(C)c(=O)n2C | -3.6%
CN(C)c1ccc(C2N(c3ccc(F)cc3)C(=O)C3CCCN32)cc1 (centres undefined) | -12.2%
CCSc1nnc(NC(=O)c2cnccn2)s1 | 58.3% (active)
CC1CCN(C(=O)c2ccc3c(c2NCCO)C(=O)c2ccccc2C3=O)CC1 | 27.9%
Brc1ccc(-c2nn3c(-c4ccco4)nnc3s2)o1 | 30%
C/C(N)=C(/C#N)C(=O)CSc1nnc(Nc2ccccc2C)s1 | 4.3%
Cc1ccc(Cc2cnc(NC(=O)C3CCCO3)s2)cc1 (centres undefined) | 0.1%
COc1ccc(C2C(=O)N(C3CCCCC3)CC(=O)N2Cc2ccco2)cc1 (centres undefined) | -8.2%
COc1ccccc1N1CCN(C(=O)c2ccc(Br)s2)CC1 | -4.4%
O=C(CN1CCCCC1)Nc1cccc(-n2cnnn2)c1 | 5.6%
COc1ccccc1-n1nnnc1SCc1cc2c(cc1Br)OCO2 | 2.6%
CCOC(=O)c1ccc(NC2OC(=O)c3ccccc32)cc1 (centres undefined) | -4.1%
c1ccc2cc(CN3CCOCC3)ccc2c1 | -1.4%
O=C(NCc1ccco1)c1cccs1 | -12.3%
Cc1cccc(N(C)S(=O)(=O)c2ccc3c(c2)CCC(=O)N3)c1 | -24.5%
Cc1ccc(CC(=O)OCCNC(=O)c2cccnc2)cc1 | 1.8%
O=C(CC1C(=O)OCN1C(=O)OCc1ccccc1)OCC(=O)c1ccccc1 (centres undefined) | -0.3%
Cc1cc(C)cc(OCC(=O)Nc2ccc(N3CCCC3)cc2)c1 | 17.3%
CCOC(=O)c1[nH]c2c(c1C)C(=O)CC(c1ccco1)C2 (centres undefined) | 10.9%

SMILES | displacement
COc1ccc(N2Cc3cccc(C(=O)N4CCOCC4)c3C2=O)cc1 | 4.6%
COc1ccc(S(=O)(=O)N2CCCC2C(=O)Nc2ccc(C)cc2)cc1 (centres undefined) | -2%
C/C(Cl)=C/Cn1c(=O)c2c(nc(Br)n2Cc2ccccc2)n(C)c1=O | 4.3%
CCCCC(=O)NC1=NC(=O)C(C)(C)S1 | -8%
CC(C)CC(C(=O)Nn1cnnc1)N1C(=O)c2ccccc2C1=O (centres undefined) | -8.4%
Cc1ccc(S(=O)(=O)NC2=C(N3CCN(Cc4ccccc4)CC3)C(=O)c3ccccc3C2=O)cc1 | 12.6%
O=CNCCCc1nc2ccccc2n1Cc1cccc2ccccc12 | 1.8%
O=C(OCC(=O)N1CCN(C(=O)c2ccco2)CC1)c1cc(-c2ccc(F)cc2)nc2ccccc12 | 8.8%
O=C1c2ccccc2C(=O)C12Cc1ccccc1N1CCN(c3ccccc3)CC12 (centres undefined) | -0.1%
Cc1cc(C)n(Cc2ccc(C(=O)O)cc2)n1 | -12.7%
Cc1ccc(/C=N/NC(=O)c2cccs2)cc1[N+](=O)[O-] | -1.9%
CCOC(=O)COc1ccc(S(=O)(=O)N2CCc3ccccc3C2)cc1 | 0.4%
COc1ccc(OCCC(=O)OCC(=O)NCc2ccco2)cc1 | 16.1%
CCSc1nc(N)c2c3c(sc2n1)CN(C)CC3 | 1.8%
CCCCOC(=O)Cn1c(=O)n(CC(=O)OCCCC)c2ccccc21 | 3.3%
CCn1c(SCC(N)=O)nc2sc3c(c2c1=O)CCCC3 | 1.5%
CCOC(=O)C1CCN(C(C(=O)Nc2ccc3c(c2)OCCO3)c2ccccc2)CC1 (centres undefined) | -3.4%
Oc1ccc(-c2cn3c(n2)SCC3)cc1 | -4.3%
O=C(CSc1ccccc1Cl)c1ccco1 | 3.7%
COC(=O)c1ccccc1NC(=O)c1noc2c1CC(C(C)(C)C)CC2 (centres undefined) | -0.1%
COC(=O)c1ccc(Oc2c(C(F)(F)F)oc3c(CN4CCN(C)CC4)c(O)ccc3c2=O)cc1 | 4.9%
CC(C)Cn1c(N2CCN(C(=O)c3cccs3)CC2)nc2ccccc21 | -1.5%

SMILES | displacement
Cc1cc(C)cc(NC(=O)Cn2cc3c(n2)CCCCC3)c1 | 2.8%
COC(=O)CSc1nnc(CNS(=O)(=O)c2ccc(Cl)cc2)n1C | 8.2%
CC1(C)Cc2c(sc3c2c(=N)n(Cc2ccco2)c(=O)n3CC(=O)Nc2cccc(Cl)c2)CO1 | -38.7%
CCS(=O)(=O)N1Cc2ccccc2CC1C(=O)N1CCN(c2ccccc2)CC1 (centres undefined) | 27%
O=C(NCCN1CCCCCC1)c1ccc(CS(=O)(=O)c2ccc(Br)cc2)o1 | 4.3%
CCn1c(SCC(=O)N2CCOCC2)nc2sc3c(c2c1=O)CCCC3 | 4%
Cc1cccc(NC(=O)c2cc(-c3ccco3)nc3ccccc23)n1 | 41.4%
Cc1ccc2oc(-c3cccc(NC(=O)c4ccc(Br)o4)c3)nc2c1 | -23.6%
CCOC(=O)c1cc2c(=O)n3cccc(C)c3nc2n(Cc2ccccc2Cl)c1=N | -0.7%
O=C1c2sc3nc4c(c(=O)n3c2C(=O)N1c1ccccc1)CCC4 | 7%
CCCC(=O)Nc1ccc2oc(-c3ccc(OC)c(Br)c3)nc2c1 | -48.6%
Cc1nn(-c2ccccn2)c2c1-c1nc(N)ncc1CC2 | 6%
COc1ccc(CCNc2nc3c(c(=O)n(C)c(=O)n3C)n2C)cc1OC | 8.6%
COc1ccc(C(=O)OCC(=O)c2ccc(C3CCCCC3)cc2)cc1 | 0.1%
O=C(COC(=O)c1ccco1)NCc1ccco1 | 3.5%
CC(C)(C)C(=O)CSc1nccc(=O)[nH]1 | 2.2%
CCn1c(SCc2ccc(C#N)cc2)nnc1-c1cccc(Cl)c1 | -1.6%
CCOc1ccc(/C=N/NC(=O)COc2ccccc2-c2ccccc2)cc1 | 9.4%
COc1ccc(CNC(=O)c2noc3c2CCCC3)cc1 | -8.9%
Cc1ccc(NC(=O)c2noc3c2CCCCC3)cc1 | -10.5%
